Measured values: PubChem BioAssay AID720650 (Broad Institute, 2013)
Unmarked numbers belong to inactive results. Active and inactive are the calls of the source. The rule behind the calls is not given here.

test: C difficile toxins, biochemical counterscreen, UDPG substrate absence, confirmatory dose response (AID 720650); conditions: series mostly up to 19.5 µM

**Q.** For O=C(C[C@H]1CC[C@@H]2[C@H](COC[C@@H](O)CN2C(=O)c2ccccn2)O1)NC1CCC1, which AC50 is on record?
**A.** The AC50 was “inactive”.

**Q.** For CC(C)Cc1nnc(NC(=O)CCC(=O)NCc2ccccc2Cl)s1, which AC50 is on record?
**A.** Its AC50 is “inactive”.

**Q.** Which AC50 does the source give for O=C(/C=C/c1ccc(O)cc1)c1ccccc1 here?
**A.** Its AC50 is 9.92 µM (active).

**Q.** For CCOC(=O)c1ccc(N=c2sc(C(=O)OC)cc(=O)n2CCCN2CCOCC2)cc1, which AC50 is on record?
**A.** The AC50 was “inactive”.

**Q.** Which AC50 does the source give for CC1CC(=O)N(c2ccc(NCCc3ccc(O)cc3)c([N+](=O)[O-])c2)C1=O (centres undefined) here?
**A.** Its AC50 is “inactive”.

**Q.** With C[C@H](CO)N1C[C@H](C)[C@@H](CN(C)C(=O)Nc2ccc(C(F)(F)F)cc2)Oc2c(NS(=O)(=O)c3cn(C)cn3)cccc2C1=O as the compound, how does the AC50 read?
**A.** Its AC50 is greater than 39 µM.

**Q.** With O=C(N/N=C/c1ccc(O)c(O)c1)C1CC1 as the compound, how does the AC50 read?
**A.** Its AC50 is greater than 39 µM.

**Q.** For C[C@@H]1C=C[C@](Cc2ccccc2)(C(=O)NCC2CC2)N1C(=O)c1ccccc1, which AC50 is on record?
**A.** The AC50 was “inactive”.

**Q.** Which AC50 does the source give for c1ccc(OCCSc2nnc3sc4ccccc4n23)cc1 here?
**A.** Its AC50 is 20.6 µM (active).

**Q.** Which AC50 does the source give for Cc1ccc(NS(=O)(=O)c2ccc(C)c(NC(=S)NCCN3CCOCC3)c2)c(C)c1 here?
**A.** Its AC50 is “inactive”.

**Q.** With O=C1COc2ccc(C(=O)COC(=O)CNS(=O)(=O)c3cccc(F)c3)cc2N1 as the compound, how does the AC50 read?
**A.** Its AC50 is “inactive”.

**Q.** With CN(C)c1ccc(C(=O)OCC#CCSc2nnc(-c3cccc4ccccc34)o2)cc1 as the compound, how does the AC50 read?
**A.** Its AC50 is “inactive”.

**Q.** For CCOc1ccc(S(=O)(=O)NCCC(=O)NCc2ccccn2)cc1, which AC50 is on record?
**A.** The AC50 was “inactive”.

**Q.** For ON=C1c2ccccc2-c2ccc(O)cc21, which AC50 is on record?
**A.** Its AC50 is 7.21 µM (active).

**Q.** With Cc1ccc(/C=C(\C#N)C(=O)Nc2ccccn2)o1 as the compound, how does the AC50 read?
**A.** Its AC50 is “inactive”.

**Q.** With Cc1cccc(-c2n[nH]c(=S)n2/N=C/C=C/c2ccco2)c1 as the compound, how does the AC50 read?
**A.** Its AC50 is “inactive”.

**Q.** With Cc1ccc2c(C)c3ccc4ccccc4c3c[n+]2c1 as the compound, how does the AC50 read?
**A.** Its AC50 is “inactive”.

**Q.** Which AC50 does the source give for Cc1nc2ccccc2nc1OCC(=O)Nc1ccc(F)cc1 here?
**A.** The AC50 was “inactive”.

**Q.** With Cc1ccc(S(=O)(=O)Oc2cccc(/C=N/n3cnnc3)c2)cc1 as the compound, how does the AC50 read?
**A.** Its AC50 is greater than 39 µM.

**Q.** With COc1ccc(S(=O)(=O)N2CCC[C@H]2C(=O)N2CCC[C@H]2C(=O)NCc2ccncc2)cc1C as the compound, how does the AC50 read?
**A.** The AC50 was “inactive”.

**Q.** Which AC50 does the source give for Cc1ccc(S(=O)(=O)Oc2ccccc2/C=C2\SC(=O)NC2=O)cc1 here?
**A.** Its AC50 is “inactive”.

**Q.** For CC(C)CNC(=O)C(=O)NCC1CCCN1S(=O)(=O)c1cccs1 (centres undefined), which AC50 is on record?
**A.** The AC50 was “inactive”.

**Q.** Which AC50 does the source give for CC12CCC3C(=CCc4cc(O)ccc43)C1CC(=NO)C2O (centres undefined) here?
**A.** Its AC50 is 19.4 µM (active).

**Q.** Which AC50 does the source give for Cn1c(=O)c2[nH]c(=S)n(Cc3ccccc3)c2n(C)c1=O here?
**A.** Its AC50 is 14.4 µM (active).

**Q.** For S=c1nc(-c2cccc(Cl)c2)[nH][nH]1, which AC50 is on record?
**A.** The AC50 was 3.82 µM (active).

**Q.** For Oc1ccc(CCc2ccccn2)cc1, which AC50 is on record?
**A.** The AC50 was 11.6 µM (active).

**Q.** For CS(=O)(=O)Nc1cccc(C2=NN(C(=O)c3ccccc3)C(c3cccs3)C2)c1 (centres undefined), which AC50 is on record?
**A.** Its AC50 is “inactive”.

**Q.** With CNC(=O)C[C@H]1CC[C@@H]2[C@H](COc3ccc(NC(=O)Nc4ccc(C)cc4)cc3C(=O)N2C)O1 as the compound, how does the AC50 read?
**A.** The AC50 was greater than 39 µM.

**Q.** With CCOC(=O)c1sc(=S)[nH]c1C as the compound, how does the AC50 read?
**A.** The AC50 was greater than 39 µM.

**Q.** With CCC(C)NC(=O)CSc1nc2cc(S(=O)(=O)N3CCOCC3)ccc2n1CC (centres undefined) as the compound, how does the AC50 read?
**A.** The AC50 was “inactive”.

**Q.** For O=c1c2oc3nc4c(cc3c2ncn1CCCc1ccccc1)CCCC4, which AC50 is on record?
**A.** The AC50 was “inactive”.

**Q.** With O=CN(c1ccccc1)c1ccc2ccccc2c1 as the compound, how does the AC50 read?
**A.** Its AC50 is “inactive”.

**Q.** Which AC50 does the source give for COC(=O)/C=C/C(=O)Nc1ccc(O)c(Cl)c1 here?
**A.** The AC50 was 13.6 µM (active).

**Q.** Which AC50 does the source give for C[C@H]1CN([C@@H](C)CO)S(=O)(=O)c2ccc(-c3ccncc3)cc2O[C@@H]1CN(C)Cc1ccc(Oc2ccccc2)cc1 here?
**A.** Its AC50 is “inactive”.

**Q.** For CCOC(CCNC(=O)c1cn(CCOC)c(=O)c2c1c1ccccc1n2C)OCC, which AC50 is on record?
**A.** The AC50 was “inactive”.

**Q.** For C[C@H](CO)N1C[C@H](C)[C@@H](CN(C)C(=O)Nc2ccc(C(F)(F)F)cc2)Oc2c(NS(=O)(=O)c3cccs3)cccc2C1=O, which AC50 is on record?
**A.** The AC50 was greater than 39 µM.

**Q.** For COc1ccc(C2=NS(=O)(=O)N(C)C(C(=O)N(C)Cc3ccccc3)=C2)cc1, which AC50 is on record?
**A.** Its AC50 is “inactive”.

**Q.** Which AC50 does the source give for CN1C(=O)c2cc(NC(=O)Nc3ccccc3Cl)ccc2OC[C@H]2O[C@@H](CC(=O)NCCCN3CCOCC3)CC[C@H]21 here?
**A.** Its AC50 is “inactive”.

**Q.** Which AC50 does the source give for Cc1ccc(NC(=O)OC(C)N2CCCCC2)cc1NC(=O)OC(C)N1CCCCC1 (centres undefined) here?
**A.** Its AC50 is “inactive”.
